Only some compounds are listed: those with a hit (about 3.8% of all), similar ones and a draw of the others.
VDR inh: vitamin D3 receptor (human) inhibition; P11473; VDR-SRC2-3 peptide fluorescence polarization, 2 h; Potency, µM, for inactives: max response, negative = inhibition, most hits filed as inhibitors; hit rate 0.93% among 400,000; AID 504847; further: potency means the concentration at half of the fitted maximal effect; on the % scale 0 is the no-effect control and ±100 the full control effect
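The screen uses fluorescence polarization to detect compounds that interfere with recruitment of the SRC2-3 coactivator peptide to VDR; plates are read after 2 h at room temperature.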
KCNH2 3.1 inh: inhibitors of human KCNH2 3.1 potassium channel isoform. hit rate 0.95% among 340,000. U2OS KCNH2 3.1, thallium flux FluxOr; active compounds read low. AID 720553. activity change, % (tested at about 1.8 µM);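 active means maximum activity change below -70%; inconclusive means maximum activity change from -70% to -50%; inactive means maximum activity change above -50%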;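 further: thallium influx rate constant from kinetic fluorescence after stimulation buffer; on the % scale 0 is the no-effect control and ±100 the full control effect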
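Virally transduced U2OS (3.1 isoform, 4 h infection in dark at RT) → overnight 37 C → FluxOr + Red40 in HBSS/HEPES, 45 min → stimulation buffer, 2 min kinetic read → rate constant vs DMSO controls.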
CBFb-RUNX1 inh: inhibitors of human CBF-beta and RUNX1 interaction | Potency, µM (highest dose often 59.8 µM), for inactives: at the top dose activity, negative = inhibition, usual class: inhibitors | 230,000 tested, under 10 active | Q01196+Q13951 | AlphaScreen CBFb-His/RUNX1-biotin binding, biochemical; further: % of control where 0% means no effect
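Compounds were screened at multiple concentrations against a preformed CBF-beta(His)/RUNX1(biotin) complex (30 nM of each) for 15 min at room temperature, followed by 90 min with nickel and streptavidin beads and AlphaScreen reading.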
MBNL1 CUG block: MBNL1-poly(CUG) RNA binding inhibition | AID 2675 | Potency, µM (highest dose often 57.5 µM), for the others: at the highest dose activity change, negative = inhibition, hits mostly inhibitors | TR-FRET MBNL1-His/biotin-(CUG)12 binding, 665/545 ratio | hit rate 0.036% among 280,000 | Q9NR56; active means well fitted inhibition curve with a large enough effect in the signal ratio, with a control signal flat, not every such curve was filed as active; inconclusive means small, poorly fitted or top-dose-only effect, or effect the other way, or a change in a side signal; inactive means no such curve, though single readings can be large or run the other way; the % refers to the signal ratio; further: potency means the concentration at half of the fitted maximal effect; on the % scale 0 is the no-effect control and ±100 the full control effect
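His-tagged MBNL1 binding to biotinylated (CUG)12 RNA was measured by TR-FRET using terbium anti-His antibody (0.055 ng/ul final) and streptavidin-XL665 (5 nM final). Compounds were titrated 92 nM to 58 uM; 60 min at room temperature.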
hERG WT inh: inhibitors of human wildtype KCNH2 potassium channel; U2OS, BacMam KCNH2, thallium flux FluxOr; active compounds read low; activity change, % at 1.84 µM; hit rate 0.37% among 340,000;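 active means maximum activity change below -70%; inconclusive means maximum activity change between -70% and -50%; inactive means maximum activity change above -50%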; further: on the % scale 0 is the no-effect control and ±100 the full control effect
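U2OS cells transduced with wild-type KCNH2 virus are loaded with FluxOr dye for 45 min, and thallium flux is measured in kinetic reads before and after stimulation buffer. Rate constants are normalized to DMSO controls.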
PLK1 PBD inh: PLK1 (human) polo-box domain binding inhibition | AID 720504 | Plk1 PBD binding of FITC phosphopeptide, fluorescence polarization | P53350 | Potency, µM, without a hit: max response, negative = inhibition, usual class: inhibitors | hit rate 2.8% among 360,000; further: potency means the concentration at half of the fitted maximal effect; series mostly up to about 57 µM; on the % scale 0 is the no-effect control and ±100 the full control effect; nearly all actives have a fitted effect of over 65% in size
Target sequence (P53350 whole entry, looked up, the tested form may be a part): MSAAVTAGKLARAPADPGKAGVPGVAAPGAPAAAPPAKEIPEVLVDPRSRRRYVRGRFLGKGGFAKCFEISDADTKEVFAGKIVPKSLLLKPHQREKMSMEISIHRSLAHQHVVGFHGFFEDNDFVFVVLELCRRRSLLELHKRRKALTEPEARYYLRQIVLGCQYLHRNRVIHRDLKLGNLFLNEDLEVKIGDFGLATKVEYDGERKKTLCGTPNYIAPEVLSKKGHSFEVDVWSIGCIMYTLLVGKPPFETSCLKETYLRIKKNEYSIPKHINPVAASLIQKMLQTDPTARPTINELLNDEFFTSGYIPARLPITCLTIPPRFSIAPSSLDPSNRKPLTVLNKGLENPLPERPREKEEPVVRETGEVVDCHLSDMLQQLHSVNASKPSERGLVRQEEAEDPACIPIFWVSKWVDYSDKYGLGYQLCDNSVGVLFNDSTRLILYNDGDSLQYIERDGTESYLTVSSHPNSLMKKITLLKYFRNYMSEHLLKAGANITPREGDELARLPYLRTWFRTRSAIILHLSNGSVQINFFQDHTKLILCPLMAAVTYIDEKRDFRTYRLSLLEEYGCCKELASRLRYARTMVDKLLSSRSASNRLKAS
* marks the source's active call; other numbers are inactive results; i = inactive; u = inconclusive; x = not tested or not shown. Unless noted, the call rests on the fitted dose curve; in most records, active means well fitted curve in the direction sought with a large enough effect; inconclusive means small, poorly fitted or top-dose-only effect, or another doubt; inactive means no such curve, though single readings can be large; an effect the other way counts as inactive or inconclusive.

SMILES	VDR inh	KCNH2 3.1 inh	CBFb-RUNX1 inh	MBNL1 CUG block	hERG WT inh	PLK1 PBD inh
CCc1nc(SC)ncc1C(=O)N1CCN(c2cc(C)ccc2C)CC1	-13.0%	x	x	x	x	x
COc1ccc(/C=N/n2cnn(Cc3ccccc3Cl)c2=S)cc1OC	-7.7%	1.2	-4.5%	24.2%	12.6	23.8µM*
Cc1ccc(C2=CC(C)(c3ccc(C)cc3)Nc3nc(C(F)(F)F)nn32)cc1 (centres undefined)	-28.5%	20.0	4.8%	-0.7%	-3.9	0.1%
O=C1/C(=C/c2cccnc2)Oc2cc(OS(=O)(=O)c3ccccc3)ccc21	50.1µM*	4.3	-19.8%	u	-8.4	-21.4%
COc1ccc(-c2nc(-c3ccccc3)c(Nc3c(C)cccc3C)o2)cc1	-1.3%	x	-3.8%	x	x	x
O=S(=O)(O)c1ccc(O)c2cc(Nc3ccccc3)ccc12	u	8.2	x	x	4.7	4.74µM*
CS(=O)(=O)C1=NSC2=NC(=O)/C(=C\c3cccn3-c3ccc(Cl)cc3)C(=N)N21	u	-15.9	-10.3%	-6.1%	16.9	21.2µM*
CCOc1cccc(CN2CCCC(C(=O)c3cc(Cl)ccc3OC)C2)c1O (centres undefined)	-2.6%	-115.0*	x	0.3%	-105.0*	-21.6%
Cc1ccc(CNC(=O)CCCC(=O)Nc2cc(C)on2)cc1	u	16.0	13.7%	-2.6%	-0.6	15µM*
CCC(C)NC(=O)Cn1c(=O)n(Cc2ccc(C(=O)NCc3ccc(C)cc3)cc2)c(=O)c2ccccc21 (centres undefined)	-25.4%	x	x	x	x	x
OC(C#Cc1ccccn1)c1cccs1 (centres undefined)	50.1µM*	4.4	0.8%	8.0%	-23.4	29.9µM*
O=C(Nc1cccc2ccccc12)/C(=C\c1cccc([N+](=O)[O-])c1)NC(=O)c1cccs1	2.2%	-85.8*	-12.3%	-8.3%	-103.1*	5.1%
CCc1ccc(N=C2NC(=O)/C(=C/c3cc(Br)c(OCC(=O)O)c(OC)c3)S2)cc1	u	-1.8	x	-8.7%	-7.1	29.9µM*
CC[C@@H](C)[C@@H](CO[C@@H](Cc1ccccc1)C(=O)N[C@@H](CCS(C)(=O)=O)C(=O)OC(C)C)NC[C@@H](N)CS	10µM*	x	20.5%	x	x	x
CCOC(=O)C12CC1/C(=N\O)c1ccccc1O2 (centres undefined)	2.5%	x	10.6%	x	x	x
N#Cc1nc(-c2ccc(OCc3ccccc3Cl)cc2)oc1N1CCCCCC1	-3.5%	x	x	x	x	x
Cc1ccc(NC(=O)CN(C)C(=O)c2cccc(Br)c2)cc1	-19.2%	-4.0	x	-2.5%	9.3	29.9µM*
O=C(/C=C/c1ccc(O)cc1)OC[C@H]1O[C@@H](Oc2c(-c3ccc(O)cc3)oc3cc(O)cc(O)c3c2=O)[C@H](O)[C@@H](O)[C@@H]1O	-3.2%	x	-0.8%	x	x	x
S=c1[nH]nc(-c2ccccc2)o1	-9.2%	-4.3	u	87.4%	1.4	29.9µM*
S=c1[nH]nc(Cc2ccc(Br)cc2)n1/N=C/c1ccc(Cl)cc1	79.4µM*	2.6	-25.6%	-1.0%	-0.1	3.36µM*
CC(=O)N1c2c(cc(Br)cc2S(=O)(=O)N2CCN(C(=O)c3ccco3)CC2)CC1C (centres undefined)	u	-7.4	-1.0%	-3.8%	1.9	4.74µM*
CCOC(=O)c1c[nH]c2c(Cl)c(Cl)ccc2c1=O	-13.2%	-1.6	6.1%	-5.5%	9.4	26.7µM*
COc1ccc2c(c1)O[C@@H](c1cccc(C(F)(F)F)c1)[C@H](OC(=O)Nc1ccc(C)c(Br)c1)C2=O	-2.3%	x	-10.3%	x	x	x
Cc1cc(N2C(=O)C(O)=C(C(=O)c3cc4ccccc4o3)C2c2cccs2)no1 (centres undefined)	-16.1%	17.8	x	200.8%	0.1	u
O=C(NCc1ccccc1)c1cc2ccc(O)cc2oc1=O	u	-2.4	x	u	-6.0	18.9µM*
SMILES	VDR inh	KCNH2 3.1 inh	CBFb-RUNX1 inh	MBNL1 CUG block	hERG WT inh	PLK1 PBD inh
CCc1ccc(NC(=O)Nc2cn(C)c(=O)c3ccccc23)cc1	-12.5%	x	x	x	x	x
Cc1cc(C)n(CC(=O)N2c3ccccc3Sc3ccc(C(F)(F)F)cc32)n1	-6.6%	14.6	8.9%	15.1%	i	-0.3%
CCOC(=O)c1c(/N=C/c2ccccc2O)sc2c1CCC2	-7.3%	-9.1	-7.0%	-4.0%	4.2	u
CCCCn1c(=O)c2oc3ccccc3c2n(CC(=O)Nc2cccc(Cl)c2)c1=O	-1.3%	x	x	x	x	x
CCOc1ccccc1CNC(=O)c1ccc(CS(=O)Cc2cccc(Cl)c2)o1 (centres undefined)	8.6%	x	x	x	x	x
O=C(c1ccc2c(c1)OCCO2)C1CCN(C(=O)c2ccc(F)cc2)CC1	18.4%	5.5	2.0%	6.8%	-158.9*	0.7%
Cc1cc(N2C(=O)C(O)=C(C(=O)c3cc4ccccc4o3)C2c2ccc([N+](=O)[O-])cc2)no1 (centres undefined)	-5.2%	11.5	x	7.4%	-7.1	37.7µM*
O=C(O)c1cccc(N2C(=O)C3CC=CCC3C2=O)c1 (centres undefined)	9.8%	-20.4	-0.1%	-0.1%	-12.3	-5.7%
O=C(COC(=O)c1ccncc1)Nc1cccc(Cl)c1	-18.9%	3.7	7.7%	-2.6%	-0.7	21.2µM*
CCOc1cc2sc(N3CCC(C(=O)Nc4ccc(C)cc4C)CC3)nc2cc1Br	1.0%	x	x	x	x	x
Fc1ccccc1/C=N/n1c(COc2ccccc2)n[nH]c1=S	-5.6%	-22.1	x	-14.0%	-5.4	23.8µM*
CSc1cc(-c2ccccc2)n(Cc2ccc(Cl)cc2Cl)c(=O)c1C#N	-25.8%	1.8	3.9%	6.8%	-3.4	3.36µM*
CN1C(=O)c2oc3ccccc3c(=O)c2C1c1ccncc1 (centres undefined)	79.4µM*	-22.8	2.9%	6.5%	-16.8	26.7µM*
COc1ccc(N2CC(O)=C(c3n(C)c4ccccc4[n+]3C)C2=N)cc1	3.6%	-4.3	11.8%	-1.0%	-2.4	26.7µM*
S=c1[nH]nc(COc2ccccc2)n1/N=C/c1ccc(Cl)cc1	u	-15.4	x	-5.3%	-0.7	26.7µM*
CCN(CC)N=Nc1[nH]nc2nc(C)cc(C)c12	-15.6%	7.6	9.4%	10.8%	-10.7	8.44µM*
CC1(C)c2ssc(=S)c2-c2ccccc2N1C(=O)c1ccco1	u	-31.4	-18.0%	17.3%	23.9	15µM*
COc1ccc(CCNC(=O)C(C)n2nc(C)c3sc4ccccc4c3c2=O)cc1OC (centres undefined)	-3.8%	x	x	x	x	x
COc1cccc(CNC(=O)CNS(=O)(=O)c2ccc3nc(C)sc3c2)c1	0.7%	x	x	x	x	x
COc1ccc(C2CC(=O)c3cc(OC)ccc3O2)cc1 (centres undefined)	-3.4%	-0.6	x	x	-1.0	3.8%
CNc1sc(C(=O)c2ccc(F)cc2)c(N)c1-c1nc2ccccc2s1	-14.9%	-3.4	u	u	-12.7	21.2µM*
COc1cc(OC)c(C=Cc2ccncn2)c(OC)c1	x	-0.1	x	x	16.6	-5.8%

Assay outcomes: PubChem, National Center for Advancing Translational Sciences (NCATS)
